Screening data deposited in PubChem BioAssay by Broad Institute.
This excerpt belongs to a sample that is enriched for hits.
IDE exosite FP – exo-site inhibitors of human insulin-degrading enzyme. purified IDE, FL-6b probe fluorescence polarization; active compounds read low. P14735. z-score at 20 µM. hit rate 6.3% among 17,000. AID 1259349;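 active = z-score of -3 or lower, meaning strong loss of probe binding signal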;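 also: His-tagged human IDE residues 42-1019 made in E. coli with 30 nM FL-6b probe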
Target sequence (P14735 42-1019 limits assumed): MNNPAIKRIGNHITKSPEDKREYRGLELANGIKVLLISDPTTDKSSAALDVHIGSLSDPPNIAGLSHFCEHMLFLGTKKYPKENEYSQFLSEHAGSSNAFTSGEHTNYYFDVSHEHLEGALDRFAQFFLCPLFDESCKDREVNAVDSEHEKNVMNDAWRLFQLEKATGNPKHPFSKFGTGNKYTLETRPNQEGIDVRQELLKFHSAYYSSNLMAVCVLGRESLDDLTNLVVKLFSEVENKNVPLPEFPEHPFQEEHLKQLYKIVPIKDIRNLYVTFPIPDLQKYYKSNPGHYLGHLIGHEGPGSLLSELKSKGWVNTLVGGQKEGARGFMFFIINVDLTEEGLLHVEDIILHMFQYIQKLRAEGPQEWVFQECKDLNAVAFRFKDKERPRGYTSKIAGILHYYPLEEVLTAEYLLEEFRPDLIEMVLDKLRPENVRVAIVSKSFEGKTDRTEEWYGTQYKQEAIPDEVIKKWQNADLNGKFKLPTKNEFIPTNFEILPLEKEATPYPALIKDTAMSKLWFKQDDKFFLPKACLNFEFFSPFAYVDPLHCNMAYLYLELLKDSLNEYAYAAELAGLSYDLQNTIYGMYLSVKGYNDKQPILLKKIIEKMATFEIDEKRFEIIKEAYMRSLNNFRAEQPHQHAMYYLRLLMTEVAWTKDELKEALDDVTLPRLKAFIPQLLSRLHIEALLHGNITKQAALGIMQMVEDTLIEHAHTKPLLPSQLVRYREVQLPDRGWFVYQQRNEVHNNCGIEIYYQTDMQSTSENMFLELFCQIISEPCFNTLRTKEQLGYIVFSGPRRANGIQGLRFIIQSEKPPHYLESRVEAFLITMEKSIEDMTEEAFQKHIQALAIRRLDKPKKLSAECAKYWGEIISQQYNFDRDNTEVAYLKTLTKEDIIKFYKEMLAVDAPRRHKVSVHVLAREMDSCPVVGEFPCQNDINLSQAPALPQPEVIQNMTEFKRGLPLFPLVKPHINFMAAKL
* = called active by the depositor.

SMILES | IDE exosite FP
O=C(Cc1cccnc1)N1CCCCN2[C@H](CO)[C@H](c3ccc(C#CC4(O)CCCC4)cc3)[C@H]2C1 | 2.2
O=C(Cc1ccccn1)N1CCCCN2[C@H](CO)[C@@H](c3ccc(C#Cc4ccccc4)cc3)[C@H]2C1 | -0.97
CC=Cc1ccc2n(c1=O)C[C@H]1[C@H](CO)[C@@H](C(=O)OC)[C@@H]2N1S(=O)(=O)c1ccccc1C (mixture of isomers) | 1.1
COc1ccc(C#Cc2ccc([C@@H]3[C@H](CO)N4CCCCN(C(=O)Cc5cccnc5)C[C@@H]34)cc2)cc1 | 4.6
N#Cc1cccc(-c2ccc([C@H]3[C@H](CO)N4CCCCN(C(=O)Cc5cccnc5)C[C@@H]34)cc2)c1 | 0.26
O=C(Cc1ccccn1)N1CCCCN2[C@H](C1)[C@H](c1ccc(-c3ccc(F)cc3)cc1)[C@@H]2CO | 1.3
COc1ccc(-c2ccc([C@@H]3[C@@H](CO)N4CCCCN(C(=O)Cc5ccccc5)C[C@H]34)cc2)cc1 | 1.4
O=C(Cc1ccccn1)N1CCCCN2[C@H](CO)[C@H](c3ccc(Br)cc3)[C@H]2C1 | -0.15
CCCC#Cc1ccc([C@H]2[C@@H](CO)N3CCCCN(C(=O)Cc4ccccn4)C[C@@H]23)cc1 | 4
O=C(Cc1ccncc1)N1CCCCN2[C@H](CO)[C@H](c3ccc(C#Cc4ccccc4F)cc3)[C@@H]2C1 | -4.3*
O=C(Cc1ccccn1)N1CCCCN2[C@H](C1)[C@H](c1ccc(Br)cc1)[C@@H]2CO | 4.4
O=C(Cc1ccccc1)N1CCCCN2[C@H](C1)[C@H](c1ccc(C#Cc3ccccc3)cc1)[C@@H]2CO | -4.3*
OC[C@@H]1Nc2ccc(C#Cc3cccnc3)cc2[C@@H]2NCC[C@H]12 | 1.6
COc1ccc(-c2ccc([C@H]3[C@@H](CO)N4CCCCN(C(=O)Cc5ccncc5)C[C@H]34)cc2)cc1 | 0.98
O=C(Cc1ccccn1)N1CCCCN2[C@H](CO)[C@H](c3ccc(-c4ccc(F)cc4)cc3)[C@H]2C1 | 3.2
COC(=O)[C@@H]1[C@@H](CO)[C@@H]2Cn3c(cccc3=O)[C@@H]2N1CC1CC1 | 1.2
O=C(Cc1ccncc1)N1CCCCN2[C@@H](CO)[C@H](c3ccc(C#Cc4ccccc4F)cc3)[C@@H]2C1 | -0.41
O=C(Cc1ccccn1)N1CCCCN2[C@H](CO)[C@H](c3ccc(C#Cc4ccccc4)cc3)[C@H]2C1 | -9.5*
O=C(Cc1cccnc1)N1CCCCN2[C@H](CO)[C@@H](c3ccc(/C=C/c4ccccc4)cc3)[C@@H]2C1 | -8.8*
O=C(Cc1ccccn1)N1CCCCN2[C@@H](CO)[C@@H](c3ccc(-c4ccccc4)cc3)[C@@H]2C1 | -3.5*
C/C=C/c1ccc([C@@H]2[C@@H](CO)N3CCCCN(C(=O)Cc4cccnc4)C[C@H]23)cc1 | 1.3
N#Cc1cccc(-c2ccc([C@@H]3[C@@H](CO)N4CCCCN(C(=O)Cc5ccccc5)C[C@H]34)cc2)c1 | 0.49
C/C=C/c1ccc([C@H]2[C@H](CO)N3CCCCN(C(=O)Cc4cccnc4)C[C@@H]23)cc1 | -1.1
O=C(Cc1ccccn1)N1CCCCN2[C@H](CO)[C@H](c3ccc(-c4ccccc4F)cc3)[C@H]2C1 | -4.4*
Cc1ccccc1-c1ccc([C@H]2[C@@H](CO)N3CCCCN(C(=O)Cc4ccccn4)C[C@H]23)cc1 | -14*
SMILES | IDE exosite FP
O=C1CNC[C@H]2[C@@H](c3ccc(Br)cc3)[C@H](CO)N12 | -0.31
CCCC#Cc1ccc([C@@H]2[C@@H](CO)N3CCCCN(C(=O)Cc4ccccn4)C[C@@H]23)cc1 | 3.6
N#Cc1cccc(-c2ccc([C@H]3[C@H](CO)N4CCCCN(C(=O)Cc5ccccc5)C[C@@H]34)cc2)c1 | 3.6
COc1ccc(C#Cc2ccc([C@@H]3[C@@H](CO)N4CCCCN(C(=O)Cc5ccncc5)C[C@@H]34)cc2)cc1 | 0.35
COc1ccc(-c2ccc([C@@H]3[C@H](CO)N4CCCCN(C(=O)Cc5ccncc5)C[C@@H]34)cc2)cc1 | -2.3
CC(C)CC#Cc1ccc([C@H]2[C@@H](CO)N3CCCCN(C(=O)Cc4ccccn4)C[C@H]23)cc1 | 2.8
O=C(Cc1ccncc1)N1CCCCN2[C@H](C1)[C@H](c1ccc(C#CC3(O)CCCC3)cc1)[C@@H]2CO | 4.4
O=C(Cc1ccncc1)N1CCCCN2[C@H](C1)[C@@H](c1ccc(C#Cc3ccccc3F)cc1)[C@@H]2CO | -1.8
O=C(Cc1ccccn1)N1CCCCN2[C@@H](CO)[C@@H](c3ccc(-c4ccccc4F)cc3)[C@@H]2C1 | -5.6*
CCC(=O)N1[C@@H]2Cn3c(ccc(C4=CCCC4)c3=O)[C@H]1[C@@H](C(=O)OC)[C@@H]2CO | 0.87
COc1ccc(C#Cc2ccc([C@H]3[C@@H](CO)N4CCCCN(C(=O)Cc5cccnc5)C[C@H]34)cc2)cc1 | -1.3
O=C(O)[C@H]1[C@H](CO)[C@H]2Cn3c(ccc(-c4ccncc4)c3=O)[C@@H]1N2S(=O)(=O)c1ccccc1F | 0.78
C/C=C/c1ccc(C2[C@@H]3CN(Cc4cocn4)C[C@H]2N3)cc1 (stereo partly drawn) | 1.3
COc1cccc(CN2CC3(C2)[C@H](c2ccccc2)[C@H](CO)N3C(=O)Cc2ccccc2)c1 | 0.88
Cc1ccccc1-c1ccc([C@@H]2[C@@H](CO)N3CCCCN(C(=O)Cc4ccccn4)C[C@@H]23)cc1 | -9.5*
O=C(Cc1ccccn1)N1CCCCN2[C@H](C1)[C@@H](c1ccc(-c3ccccc3)cc1)[C@@H]2CO | -1.2
COc1ccc(C#Cc2ccc([C@H]3[C@H]4CN(C(=O)Cc5ccccc5)CCCCN4[C@H]3CO)cc2)cc1 | 3.1
O=C(Cc1cccnc1)N1CCCCN2[C@H](CO)[C@H](c3ccc(/C=C/c4ccccc4)cc3)[C@H]2C1 | -11*
N#Cc1cccc(-c2ccc([C@@H]3[C@@H](CO)N4CCCCN(C(=O)Cc5cccnc5)C[C@H]34)cc2)c1 | 1.1
CN(C)CC#Cc1ccc([C@@H]2[C@@H](CO)N3CCCCN(C(=O)Cc4ccccn4)C[C@H]23)cc1 | -1.4
COc1ccc(C#Cc2ccc([C@@H]3[C@H]4CN(C(=O)Cc5ccncc5)CCCCN4[C@H]3CO)cc2)cc1 | -0.35
O=C(Cc1ccccn1)N1CCCCN2[C@H](C1)[C@@H](c1ccc(-c3ccc(F)cc3)cc1)[C@@H]2CO | 4.4
CCCC#Cc1ccc([C@@H]2[C@H](CO)N3CCCCN(C(=O)Cc4ccccn4)C[C@@H]23)cc1 | -2
COc1ccc(C#Cc2ccc([C@@H]3[C@@H](CO)N4CCCCN(C(=O)Cc5cccnc5)C[C@H]34)cc2)cc1 | -1.2
O=C(Cc1ccccn1)N1CCCCN2[C@H](CO)[C@@H](c3ccc(-c4ccccc4F)cc3)[C@@H]2C1 | -4.7*
COc1ccc(-c2ccc([C@H]3[C@H]4CN(C(=O)Cc5ccccc5)CCCCN4[C@H]3CO)cc2)cc1 | 2.8
O=C(Cc1ccccn1)N1CCCCN2[C@@H](CO)[C@@H](c3ccc(-c4ccc(F)cc4)cc3)[C@@H]2C1 | 1.7
CCCC#Cc1ccc([C@H]2[C@H](CO)N3CCCCN(C(=O)Cc4ccccn4)C[C@@H]23)cc1 | 0.65
COc1ccc(-c2ccc([C@@H]3[C@H]4CN(C(=O)Cc5ccccc5)CCCCN4[C@H]3CO)cc2)cc1 | 3.5
C/C=C/c1ccc([C@H]2[C@@H](CO)N3CCCCN(C(=O)Cc4ccncc4)C[C@@H]23)cc1 | 1.6
